Compounds with a hit are over-represented: about 2.9% of the library has one in this group of screens.
pPAFAH inh: inhibitors of human plasma PAF acetylhydrolase (pPAFAH). recombinant pPAFAH, FP-rhodamine probe fluorescence polarization. inhibition, % at 3.39 µM. 330,000 tested, 1.5% active. AID 463082;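 active means inhibition above the mean inhibition across the screen plus 3 SD, cut at about 25% in these data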;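 further: inhibitors block binding of the rhodamine activity-based probe so polarization drops; 0% = enzyme with DMSO and 100% = wells lacking pPAFAH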
Target sequence (Q13093 whole entry, looked up): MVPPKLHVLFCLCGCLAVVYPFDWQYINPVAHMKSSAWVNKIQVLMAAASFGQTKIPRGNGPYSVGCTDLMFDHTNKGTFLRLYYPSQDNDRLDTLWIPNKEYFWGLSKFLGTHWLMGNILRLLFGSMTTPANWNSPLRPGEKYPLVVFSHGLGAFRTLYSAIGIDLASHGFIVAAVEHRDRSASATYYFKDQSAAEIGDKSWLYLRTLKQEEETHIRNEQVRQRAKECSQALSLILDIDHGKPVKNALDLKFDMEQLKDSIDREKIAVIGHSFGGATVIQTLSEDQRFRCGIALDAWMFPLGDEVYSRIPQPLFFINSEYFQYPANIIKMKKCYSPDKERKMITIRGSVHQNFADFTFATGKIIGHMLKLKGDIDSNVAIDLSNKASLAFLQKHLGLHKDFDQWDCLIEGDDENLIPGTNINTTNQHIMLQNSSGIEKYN
Fam108B counter: Fam108B inhibition, counter-screen for RBBP9 inhibitors | recombinant Fam108B, FP-Rh probe fluorescence polarization | inhibition, % at 9.51 µM | 300,000 tested, 0.33% active;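 active means inhibition above the screen mean inhibition plus 3 SD, computed separately per campaign, cut at about 18% in these data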;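 further: inhibitors lower polarization as less probe binds the enzyme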
PME-1 inh: PME-1 (human) inhibition | Q9Y570 | recombinant PME-1, FP-Rh probe fluorescence polarization | inhibition, % at 5.9 µM | 320,000 tested, 0.53% active | AID 2130;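 active means inhibition above the campaign mean of all compounds plus 3 SD, cut at about 26% in these data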;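 further: competitive labeling of PME-1 active site by serine hydrolase directed probe; 0% = PME-1 with DMSO and 100% = wells lacking PME-1 enzyme; inhibitors block probe labeling so polarization falls and inhibition rises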
PAFAH1B3 FP inh: blocks human PAF acetylhydrolase 1B catalytic subunit 3; Q15102; 340,000 tested, 0.28% active; inhibition, % at 3.39 µM; recombinant PAFAH1B3, FP-rhodamine probe, fluorescence polarization;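 active means inhibition above the screen-wide average of all tested compounds plus 3 SD, cut at about 25% in these data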;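 further: 0% = enzyme with DMSO only and 100% = wells lacking PAFAH1B3 protein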
PAFAH2 inh: PAFAH2 (human) inhibition; AID 492956; inhibition, % at 3.39 µM; Q99487; 340,000 tested, 0.99% active; recombinant PAFAH2, FP-rhodamine activity probe, fluorescence polarization;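 active means inhibition above the mean over all tested compounds plus 3 SD, cut at about 30% in these data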;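 further: inhibitors block probe labeling of enzyme so polarization drops; 0% = enzyme with DMSO and 100% = wells lacking PAFAH2 protein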
PAFAH1B2 inh: PAFAH1B2 (human) inhibition; P68402; recombinant PAFAH1B2, FP-rhodamine activity probe, fluorescence polarization; inhibition, % at 3.39 µM; 340,000 tested, 1.2% active;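 active means inhibition above the mean of all tested compounds plus 3 SD, cut at about 24% in these data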;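 further: 0% = enzyme with DMSO and 100% = wells lacking PAFAH1B2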
Target sequence (P68402 whole entry, looked up): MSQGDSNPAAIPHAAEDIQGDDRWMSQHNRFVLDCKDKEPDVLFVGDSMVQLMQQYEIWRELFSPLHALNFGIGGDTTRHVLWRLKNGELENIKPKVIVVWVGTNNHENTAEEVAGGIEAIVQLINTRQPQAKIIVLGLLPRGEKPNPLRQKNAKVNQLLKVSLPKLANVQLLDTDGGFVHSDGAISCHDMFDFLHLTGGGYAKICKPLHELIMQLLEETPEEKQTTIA
Starred values were filed as active, the others as inactive; x = not tested or not shown.

SMILES | pPAFAH inh | Fam108B counter | PME-1 inh | PAFAH1B3 FP inh | PAFAH2 inh | PAFAH1B2 inh
O=C(/C=C/c1ccc([N+](=O)[O-])cc1)/C=C/c1ccco1 | 62* | 6 | 3 | 9 | 15 | -3
CCN(CC)c1ccc(C(=O)OCC(=O)Nc2cc3oc4ccccc4c3cc2OC)cc1 | -7 | -2 | -1 | -2 | 3 | 1
Fc1ccc(-c2cc(C(F)(F)C(F)F)[nH]n2)cc1 | 25* | 0 | 1 | x | x | x
O=S(=O)(NCCc1cccs1)c1ccc(Br)cc1 | -1 | -6 | -15 | 2 | 6 | 25*
CCOC(=O)c1ccccc1NC(=O)CSc1nnc(C)c(=O)[nH]1 | 2 | -2 | 6 | 12 | 7 | 34*
COC(=O)C1CCN(CC(=O)Nc2ccc(C(=O)Nc3ccccc3OC)cc2)CC1 | 10 | x | 7 | 3 | -7 | 4
O=C(O)c1cc(OCc2ccccc2)cc(OCc2ccccc2)c1 | 23 | 4 | -2 | 2 | 12 | 29*
Cc1ccc(S(=O)(=O)Nc2ccc3oc(=O)sc3c2)c(C)c1 | 16 | 9 | -1 | -1 | 8 | 28*
COC(=O)COc1ccc(S(=O)(=O)NCCC2=CCCCC2)cc1C | 8 | 3 | 8 | -1 | 5 | 17
COC(=O)CSc1nc2cc(C)ccc2cc1C#N | 10 | -5 | 3 | 10 | -2 | 2
CC(C)Cn1c(-c2cc([N+](=O)[O-])ccc2Cl)nc2c1c(=O)[nH]c(=O)n2Cc1ccccc1 | 25* | -6 | 10 | -3 | -1 | 2
COc1ccc(NC(=S)NC(=O)/C=C/c2ccco2)cc1 | 7 | -1 | -1 | 4 | 0 | 1
CCC1OC23CCCCC2C(C#N)(C(=N)O3)C1(C#N)C#N (stereo not drawn) | 9 | 0 | 10 | 33* | 48* | 34*
CC(NC(=O)COC(=O)c1cccnc1Cl)C12CC3CC(CC(C3)C1)C2 (stereo not drawn) | 2 | x | x | 2 | 45* | 51*
CN(C(=O)c1c(Cl)nc2sccn12)C1CCCCC1 | 1 | 0 | -3 | 5 | 0 | 8
O=S(=O)(Nc1ccc(Cl)cn1)c1cccs1 | 0 | -5 | -4 | 11 | 9 | 4
O=C1N[C@@H](Cc2c[nH]c3ccccc23)COC(=O)[C@H](Cc2ccc(F)cc2)C/C=C\C[C@@H]1CC(=O)N(CCO)Cc1ccccc1 | 7 | x | x | 7 | 1 | 7
Cc1cccc(-n2nc3c(c2NC(=O)c2ccco2)CSC3)c1C | 31* | -3 | -15 | 1 | 10 | -6
N#Cc1ccc(NC(=O)COC(=O)C2=COCCO2)cc1 | 5 | -2 | -4 | 4 | 28 | -2
Cc1cc(C(=O)CSc2ncccn2)c(C)n1-c1cccc(F)c1 | 7 | -1 | -1 | 6 | -8 | 4
COc1cc(/C=N/n2cnnc2)ccc1OCCSc1ccc(C)cc1 | 11 | -4 | -5 | 1 | 0 | 24*
O=C(CCNS(=O)(=O)c1ccccc1)OCC(=O)c1ccc(F)cc1 | 34* | 4 | 4 | -3 | 8 | 7
COC(=O)N1C(=O)[C@](c2ccccc2)(C2CCCC2)N1C(=O)OC | 1 | -3 | 70* | -3 | 2 | 1
CC1CC(NC(=O)C2(C)CC2(Cl)Cl)CC(C)(C)C1 (stereo not drawn) | -4 | -3 | 6 | 2 | -1 | 26*
O=C1NC(=Nc2ccccc2)SC1Cc1cccc(Cl)c1Cl (stereo not drawn) | 29* | 1 | -3 | 1 | 0 | 1
SMILES | pPAFAH inh | Fam108B counter | PME-1 inh | PAFAH1B3 FP inh | PAFAH2 inh | PAFAH1B2 inh
CCN(C(=O)c1ccc(=O)n(C)n1)c1c(N)n(Cc2ccccc2)c(=O)[nH]c1=O | -2 | x | x | 9 | 4 | 6
COc1cc2c(cc1NC(=O)c1cccnc1)oc1ccccc12 | 9 | 14 | 28* | -6 | -3 | 2
CNS(=O)(=O)c1ccc(C(=O)NCC(=O)NCCC(c2ccccc2)c2ccccc2)cc1 | 0 | x | 1 | 7 | 6 | 8
Cc1ccc(C(=O)O/N=C(\c2ccccc2)c2ccncc2)cc1 | 22 | -1 | -3 | x | x | x
Oc1ccc(CNc2ccc(F)cc2)c2cccnc12 | 3 | 8 | -2 | 16 | 7 | 5
CCS(=O)(=O)N1Cc2ccccc2CC1C(=O)Nc1nnc(SCc2ccc(C#N)cc2)s1 (stereo not drawn) | 10 | 0 | 9 | 5 | 2 | 22
O=C(CSc1ccc(Cl)cc1)c1ccco1 | 29* | 11 | 2 | 0 | 19 | 21
CCOc1ccc(OCCC(=O)OCC(=O)N2CCN(S(=O)(=O)c3ccc(C)cc3)CC2)cc1 | 4 | 1 | 1 | 3 | 0 | 8
CC1CCCCC1NC(=O)c1ccc(S(=O)(=O)N2CCCC2)cc1 (stereo not drawn) | 3 | 1 | -3 | 8 | -2 | 2
Oc1ccc(/C=C/c2ccc3ccccc3n2)cc1 | -2 | 6 | 28* | -1 | 3 | 6
N#CC1(C#N)COC23CCCCC2C1(C#N)C(=N)O3 (stereo not drawn) | 9 | 3 | 1 | 18 | 35* | 18
Cc1cc(C(=O)CN2C(=O)NC3(CCCc4sccc43)C2=O)c(C)n1-c1ccccc1 (stereo not drawn) | 20 | -9 | -1 | -1 | -1 | 7
CC(=O)Oc1cc(C(=O)OCC(=O)N2CCc3ccccc3C2)cc(OC(C)=O)c1OC(C)=O | 33* | x | x | 7 | 36* | 12
CCOc1ccc(NS(=O)(=O)c2ccc(C(=O)N3CCN(c4ncccn4)CC3)cc2)cc1 | 27* | -1 | 1 | 9 | -6 | 4
Cc1ccc2ncnc(NCCC(=O)O)c2c1 | -4 | -1 | 0 | 9 | 5 | 3
Cn1cc(C=C2C(=O)CC(C)(C)CC2=O)c2ccccc21 | -2 | 4 | -2 | 3 | 23 | 3
Nn1c(SCC(=O)NCc2ccc3c(c2)OCO3)nnc1C(F)(F)F | 1 | x | x | 8 | -6 | 0
CCOC(=O)C(CSCC(=O)c1ccc(Cl)cc1Cl)NC(=O)OC(C)(C)C (stereo not drawn) | 2 | 0 | -3 | -5 | 3 | 0
C[C@H]1CN([C@@H](C)CO)C(=O)c2cc(NS(=O)(=O)c3ccc(F)cc3)ccc2O[C@H]1CN(C)S(=O)(=O)c1cn(C)cn1 | 28* | x | x | 7 | 1 | 7
O=C(Cn1nnc2ccccc2c1=O)NC1CCCCC1 | -5 | 3 | -8 | -1 | -5 | 1
Cc1ccc(C(=O)OCC(=O)N2CCCc3ccccc32)cc1C | x | x | x | -1 | 19 | 3

Screens from PubChem BioAssay.
